Measured values: the supplement of paper PMC6953052
Values joined by “and” are separate entries in the source; they are usually repeats but may differ in a detail not shown here. Identical values can stand only once. ± gives the standard deviation of the averaged measurements. In all, about 1,700 compounds were measured (“fraction of GFP-LC3-positive cells (≥5 vesicles/cell)”: median about 0.058, highest 2% from about 0.59 on). The sample holds the highest values, similar compounds and a random draw of the others, so the mix is not that of the screen.

tested on: CbCln3 +/+ GFP-LC3 cerebellar neuronal cells; test: fraction of GFP-LC3-positive cells (≥5 vesicles/cell); higher = more autophagosome accumulation
Procedure, shortened: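 Wild-type or mutant CbCln3 cerebellar cells stably expressing GFP-LC3 were plated at 2 × 10^3 per well in 384-well plates and received ~50 nL of compound in DMSO by pin transfer, in duplicate, for 24 h at 33 °C. Hoechst 33342 and LysoTracker Red were added for the last 30 min, after which cells were fixed in 3.2% PFA and three fields per well were imaged at 10×. CellProfiler counted GFP-LC3 vesicles per cell, and out-of-focus images were excluded. The reported value is the fraction of cells reaching a vesicle-count cutoff of 5 or more, averaged over duplicates.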

SMILES	fraction of GFP-LC3-positive cells
CCOC(=O)C1=C(C)NC(=S)NC1c1cccc(O)c1 (centres undefined) [Monastrol]	0.199
CNC1(C)C2CCC(C2)C1(C)C.Cl (centres undefined) [Mecamylamine hydrochloride]	0.093
CN(Cc1cnc2nc(N)nc(N)c2n1)c1ccc(C(=O)NC(CCC(=O)O)C(=O)O)cc1 (racemic) [Amethopterin (R,S)]	0.0411
CC(=O)Oc1ccc(C(c2ccc(OC(C)=O)cc2)c2ccccn2)cc1 [Bisacodyl]	0.0605
CC/C=C\C/C=C\C/C=C\C/C=C\CCCCC(=O)O [6(Z), 9(Z), 12(Z), 15(Z)-Octadecatetraenoic acid]	0.0591
CC(C(=O)O)c1ccc(-c2ccccc2)c(F)c1 (centres undefined) [Flurbiprofen]	0.0432
Cl.O=C1CC2(CCCC2)CC(=O)N1CCCCN1CCN(c2ncccn2)CC1 [Buspirone hydrochloride]	0.0334
CC(C)[N+]1(C)[C@@H]2CC[C@@H]1CC(OC(=O)C(CO)c1ccccc1)C2.[Br-] (some centres undefined) [Ipratropium bromide]	0.0779
CC[C@]12CCCN3CCc4c(n(c5ccccc45)[C@](O)(C(=O)OC)C1)[C@@H]32 [Epivincamine]	0.0608
CC(=O)N(CC(O)CN(C(C)=O)c1c(I)c(C(=O)NCC(O)CO)c(I)c(C(=O)NCC(O)CO)c1I)c1c(I)c(C(=O)NCC(O)CO)c(I)c(C(=O)NCC(O)CO)c1I (centres undefined) [Iodixanol]	0.0455
COc1ccc2cc(C(C)C(=O)O)ccc2c1 (centres undefined) [Naproxen]	0.053
CC(C)(C)C(=O)OCOC(=O)[C@@H]1N2C(=O)[C@@H](/N=C/N3CCCCCC3)[C@H]2SC1(C)C.Cl [Pivmecillinam hydrochloride]	0.0551
C[N+]1(C)CCC(OC(=O)C(O)(c2ccccc2)C2CCCC2)C1.[Br-] (centres undefined) [Glycopyrrolate]	0.0526
CCCCC/C=C\C\C=C/C=C/C=C/[C@@H](O)[C@@H](O)CCCC(=O)O	0.0542
O=C(O)c1cccnc1 [Niacin]	0.0475
CC/C=C\C/C=C\C/C=C\C/C=C\C/C=C\C/C=C\CCC(=O)O	0.0655
CC/C=C\C/C=C\C/C=C\C/C=C\C/C=C\C/C=C\CCC(=O)O [Docosahexaenoic acid (22:6 N-3)]	0.0787
CC/C=C\C/C=C\C/C=C\C/C=C\C/C=C\C/C=C\CCC(=O)O [Docosahexaenoic acid (22:6 n-3)]	0.0751
C[C@@H]1C[C@H]2[C@@H]3CCC4=CC(=O)C=C[C@]4(C)[C@@]3(F)[C@@H](O)C[C@]2(C)[C@@]1(O)C(=O)CO [dexamethasone]	0.0637
CCCCCCCC(=O)OC[C@H](CO)OC(=O)CCCCCCC	0.0799
CCCCCCCC(=O)OC[C@H](CO)OC(=O)CCCCCCC [1,2-Dioctanoyl-SN-glycerol]	0.058

SMILES	fraction of GFP-LC3-positive cells
O=c1[nH]c(=O)n([C@H]2C[C@H](O)[C@@H](CO)O2)cc1I [Idoxuridine]	0.122
CC(C)(C)NC[C@H](O)COc1nsnc1N1CCOCC1.O=C(O)/C=C\C(=O)O [Timolol maleate salt]	0.0791
CSc1ccc2c(c1)N(CCC1CCCCN1C)c1ccccc1S2.Cl (centres undefined) [Thioridazine hydrochloride]	0.103
O=C(CCCN1CCC(O)(c2ccc(Br)cc2)CC1)c1ccc(F)cc1 [Bromperidol]	0.0553
CC(C)COCC(CN(Cc1ccccc1)c1ccccc1)N1CCCC1.Cl (centres undefined) [Bepridil hydrochloride]	0.0674
CC(C)COCC(CN(Cc1ccccc1)c1ccccc1)N1CCCC1 (centres undefined)	0.773
Cl.c1ccc(CN(CC2=NCCN2)c2ccccc2)cc1 [Antazoline hydrochloride]	0.048
NC[C@H]1O[C@H](OC2[C@@H](N)C[C@@H](N)[C@H](O)[C@H]2O[C@@H]2O[C@H](CO)[C@@H](O)[C@H]2O)[C@H](N)[C@@H](O)[C@@H]1O.O=S(=O)(O)O (some centres undefined) [Ribostamycin sulfate salt]	0.0446
CC(C[N+](C)(C)C)OC(N)=O.[Cl-] (centres undefined) [Bethanechol chloride]	0.0276
COc1cc(OC)c(C(=O)CCCN2CCCC2)c(OC)c1.Cl [Buflomedil hydrochloride]	0.0492
Nc1ccc(S(=O)(=O)Nc2ccnn2-c2ccccc2)cc1 [Sulfaphenazole]	0.0807
Cl.NCc1ccc(S(N)(=O)=O)cc1 [Mafenide hydrochloride]	0.087
CCCCOc1cc(C(=O)OCCN(CC)CC)ccc1N.Cl [Benoxinate hydrochloride]	0.0443
C[N+](C)(C)CCCCCC[N+](C)(C)C.O.O.[Br-].[Br-] [Hexamethonium dibromide dihydrate]	0.0307
O=S(=O)(NCCNC/C=C/c1ccc(Br)cc1)c1cccc2cnccc12	0.0303 ± 0.022
CS(=O)(=O)Nc1ccc([N+](=O)[O-])cc1Oc1ccccc1 [Nimesulide]	0.0281
Cn1c([N+](=O)[O-])cnc1COC(N)=O [Ronidazole]	0.116
NC(=O)c1ccc(-c2nc(-c3ccc4c(c3)OCO4)c(-c3ccccn3)[nH]2)cc1	0.0591
CCCCC/C=C\C/C=C\CCCCCCCC(N)=O	0.0698
CCCCC/C=C\C/C=C\CCCCCCCC(N)=O [Linoleamide]	0.0419
C=C(C)[C@@H]1CC[C@]2(C(=O)O)CC[C@]3(C)[C@H](CC[C@@H]4[C@@]5(C)CC[C@H](O)C(C)(C)[C@@H]5CC[C@]43C)[C@@H]12 [Betulinic acid]	0.0607

SMILES	fraction of GFP-LC3-positive cells
CCCCC/C=C\C/C=C\C/C=C\C=C\[C@@H](O)CCCC(=O)O	0.0555 ± 0.014
Oc1cc2c(cc1O)CN(C(=S)NCCc1ccc(Cl)cc1)CCC2 [capsazepine]	0.197
O=C(Nc1ccccc1)c1cc([N+](=O)[O-])ccc1Cl	0.0781
CCC(=O)[C@@]1(C)[C@H](C)C[C@H]2[C@@H]3CCC4=CC(=O)C=C[C@]4(C)[C@H]3[C@@H](O)C[C@@]21C [Rimexolone]	0.0676
CCCCNc1cc(C(=O)O)cc(S(N)(=O)=O)c1Oc1ccccc1 [Bumetanide]	0.0472
C[C@@H](O)[C@H]1C(=O)N2C(C(=O)O)=C(SCCNC=N)C[C@H]12 [Imipenem]	0.032
CCCCCN(CCCCC)C(=O)C(CCC(=O)[O-])NC(=O)c1ccc(Cl)c(Cl)c1.[Na+] (centres undefined) [Lorglumide sodium salt]	0.0541
Cc1[nH]c(=O)c(C#N)cc1-c1ccncc1 [Milrinone]	0.0445
CC(N/C(=N/C#N)Nc1ccncc1)C(C)(C)C (centres undefined) [Pinacidil]	0.0667
CCCCC[C@H](O)CC(=O)CCc1ccc(O)c(OC)c1	0.0534
CN1CCN2c3ccccc3Cc3ccccc3C2C1.Cl (centres undefined) [Mianserine hydrochloride]	0.0536
CCCC[C@@H](C=O)NC(=O)[C@H](CC(C)C)NC(=O)OCc1ccccc1 [calpeptin]	0.0616
CC(C)C[C@@H](C=O)NC(=O)[C@H](CC(C)C)NC(=O)OCc1ccccc1	0.0921
CC(C)C[C@@H](C=O)NC(=O)[C@H](CC(C)C)NC(=O)[C@H](CC(C)C)NC(=O)OCc1ccccc1	0.736 ± 0.077
CCCC[C@@H](C=O)NC(=O)[C@H](CC(C)C)NC(=O)OCc1ccccc1	0.088
CC/C(=C(/CC)c1ccc(O)cc1)c1ccc(O)cc1 [Diethylstilbestrol]	0.0323
O=C(O)/C=C/c1ccc(O)c(O)c1 [Caffeic acid]	0.0546
O=C(/C=C/c1ccc(O)c(O)c1)O[C@@H]1C[C@](O)(C(=O)O)C[C@@H](O)[C@H]1O [Chlorogenic acid]	0.0755
O=C(/C=C/c1ccc(O)c(O)c1)OCCc1ccccc1	0.624
FC(F)(F)c1ccccc1-n1ccnc1	0.0512
O=C(O)CCc1nc(-c2ccccc2)c(-c2ccccc2)o1 [Oxaprozin]	0.047

SMILES	fraction of GFP-LC3-positive cells
COc1ccc2c(c1)C(=O)N(CCc1ccc(S(=O)(=O)NC(=O)NC3CCCCC3)cc1)C(=O)C2(C)C [Gliquidone]	0.0709
CC(C(=O)[O-])c1cccc(Oc2ccccc2)c1.CC(C(=O)[O-])c1cccc(Oc2ccccc2)c1.CC(C(=O)[O-])c1cccc(Oc2ccccc2)c1.O.O.[Ca+2] (centres undefined) [Fenoprofen calcium salt dihydrate]	0.0249
C[N+](C)(CCOc1ccccc1)Cc1ccccc1.O=C([O-])c1cc2ccccc2cc1O [Bephenium hydroxynaphthoate]	0.0458
Cc1ccc(NC(=O)c2cccc(N(C)C)c2)cc1NC(=O)c1ccc(O)cc1	0.0842 and 0.161
CCCCCCCC/C=C\CCCCCCCC(N)=O	0.0449
Cl.Clc1ccc(Cn2c(CN3CCCC3)nc3ccccc32)cc1 [Clemizole hydrochloride]	0.063
CCN(CC)CCOc1ccc(/C(=C(/Cl)c2ccccc2)c2ccccc2)cc1.O=C(O)CC(O)(CC(=O)O)C(=O)O [Clomiphene citrate (Z,E)]	0.0397
CCOc1ccc(Cc2nccc3cc(OCC)c(OCC)cc23)cc1OCC.Cl [Ethaverine hydrochloride]	0.0346
NCCc1c[nH]cn1	0.0411
CCOC1O[C@H]([C@@H](COCc2ccccc2)OCc2ccccc2)[C@H](OCc2ccccc2)[C@H]1O (some centres undefined) [Tribenoside]	0.102
CCOC(=O)C1=C[C@]2(CC)CCCN3CCc4c(n1c1ccccc41)[C@@H]32 [Vinpocetine]	0.0378
O=C(O)c1ccc(C2=C3C=CC4=[N]3->[Mn+3]35<-[N]6=C(C=CC6=C(c6ccc(C(=O)O)cc6)c6ccc2[n]63)C(c2ccc(C(=O)O)cc2)=c2ccc([n]25)=C4c2ccc(C(=O)O)cc2)cc1.[Cl-] (centres undefined)	0.0485
COC(=O)Nc1nc2cc(Sc3ccccc3)ccc2[nH]1 [Fenbendazole]	0.24
COC(=O)Nc1nc2cc(C(=O)c3cccs3)ccc2[nH]1 [Nocodazole]	0.627
COC(=O)Nc1nc2cc(C(=O)c3ccccc3)ccc2[nH]1 [Mebendazole]	0.619
CCCCCCCCCCCCCCCC(=O)NCCc1ccc(O)c(O)c1 [Palmitoyl dopamine]	0.0673
CCCCc1ccc2[nH]c(NC(=O)OC)nc2c1 [Parbendazole]	0.609
COC(=O)Nc1nc2cc(C(=O)c3cccs3)ccc2[nH]1 [nocodazole]	0.681
CCCSc1ccc2[nH]c(NC(=O)OC)nc2c1 [Albendazole]	0.548
CC(C(=O)O)c1ccc(C(=O)c2cccs2)cc1 (centres undefined) [Suprofen]	0.0679
COC(=O)Nc1nc2cc(SC(C)C)ccc2[nH]1 [Methiazole]	0.499
